Most compounds without a hit are left out; they make up all but 4.1% or so of the library.
Mdm2 MdmX PPI: inhibitors of human Mdm2-MdmX association, primary screen, cell-based, luminescence, split luciferase, SaOS-2, uHTS; SaOS-2 split-luciferase Mdm2/MdmX complementation; inhibition, % at 8 µM; 330,000 tested, 3% active; AID 485346, 2010;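 active means inhibition of at least 50% at 8 µM in the primary screen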
Target sequence (O15151 whole entry, looked up): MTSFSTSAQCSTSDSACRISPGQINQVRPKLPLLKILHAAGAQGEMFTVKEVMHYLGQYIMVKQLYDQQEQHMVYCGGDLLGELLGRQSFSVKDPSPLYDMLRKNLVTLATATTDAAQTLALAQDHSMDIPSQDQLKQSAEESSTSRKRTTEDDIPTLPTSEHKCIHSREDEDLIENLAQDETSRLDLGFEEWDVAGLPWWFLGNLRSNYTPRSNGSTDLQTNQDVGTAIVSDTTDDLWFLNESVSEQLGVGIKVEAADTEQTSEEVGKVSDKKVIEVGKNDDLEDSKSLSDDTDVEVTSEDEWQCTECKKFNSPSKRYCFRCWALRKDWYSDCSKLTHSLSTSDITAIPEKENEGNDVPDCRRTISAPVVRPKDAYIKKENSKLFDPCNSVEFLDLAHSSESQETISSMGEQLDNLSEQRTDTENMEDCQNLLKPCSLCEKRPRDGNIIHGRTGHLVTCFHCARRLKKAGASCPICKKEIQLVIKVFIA
Target sequence (Q00987 whole entry, looked up): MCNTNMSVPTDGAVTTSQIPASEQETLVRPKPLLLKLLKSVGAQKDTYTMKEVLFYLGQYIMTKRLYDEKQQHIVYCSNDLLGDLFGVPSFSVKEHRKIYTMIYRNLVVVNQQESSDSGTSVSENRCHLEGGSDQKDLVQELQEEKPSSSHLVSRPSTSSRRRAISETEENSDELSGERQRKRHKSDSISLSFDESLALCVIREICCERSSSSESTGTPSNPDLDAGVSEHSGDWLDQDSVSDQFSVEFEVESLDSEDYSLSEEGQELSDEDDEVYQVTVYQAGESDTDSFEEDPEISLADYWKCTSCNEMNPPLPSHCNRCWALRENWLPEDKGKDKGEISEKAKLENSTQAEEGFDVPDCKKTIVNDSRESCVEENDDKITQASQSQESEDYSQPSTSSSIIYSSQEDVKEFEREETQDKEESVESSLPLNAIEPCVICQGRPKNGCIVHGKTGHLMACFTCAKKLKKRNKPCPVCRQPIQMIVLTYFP
Jurkat NFkB inh: inhibitors of induced NF-kB luciferase reporter, primary screen, TCR NF-kB activation inhibitor project, cell-based, luminescence, uHTS | Jurkat, PMA/ionomycin-induced NF-kB luciferase reporter | inhibition, % at 4 µM | 330,000 tested, 0.53% active; in the data active means inhibition above about 50%
KLF5 inhibitor: KLF5 expression inhibitors, primary screen, DLD-1 cells, luminescence. DLD-1 KLF5 promoter-luciferase reporter. AID 1700, 2009. 290,000 tested, 0.23% active. inhibition, % at 5 µM;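 active means inhibition above a per-plate limit of that plate's mean compound inhibition plus 3 SD, cut at about 60% in these data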;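 further: higher means less KLF5 promoter-driven luciferase light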
Gli-Sufu antag: Gli-Sufu pathway antagonists, primary screen, luciferase luminescence, Sufu-KO-LIGHT cells, uHTS; Sufu-KO-LIGHT fibroblasts, Gli luciferase reporter luminescence; 340,000 tested, 0.74% active; inhibition, % at 5 µM;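 active means inhibition above about 55%, limit read from the data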
aSyn 5UTR inh: MLPCN primary screen, SNCA 5' untranslated region | 300,000 tested, 0.82% active | alpha-synuclein 5'UTR reporter, inhibitor activity | inhibition, % (tested at 7.5 µM); in the data active means inhibition above about 60%; inconclusive means no clear call, values can overlap the other calls;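 further: H4 neuroglioblastoma cells stably carrying SNCA 5'UTR luciferase fusion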
697 NFkB inh: inhibitors of PMA/ionomycin-induced NF-kB reporter, 697 cells, primary screen, B-cell NF-kB inhibitor project, cell-based, luminescence, uHTS | AID 435022, 2010 | 697 B-cell NF-kB luciferase reporter, 16 h | inhibition, % at 4 µM | 330,000 tested, 0.33% active; in the data active means inhibition above about 35%
Mdm2-MdmX conf: Mdm2-MdmX complex disruptors, retested hits, confirmation, luminescence, single concentration; 10,000 tested, 55% active; inhibition, % at 8 µM; AID 489028, 2010; shares compounds with Mdm2 MdmX PPI; Mdm2-MdmX binding, luminescent assay; in the data active means inhibition above about 40%
Full FLuc ctr: full-length luciferase signal inhibition, confirmation, counter-screen for Mdm2/MdmX interaction inhibitor project, cell-based, single concentration, SaOS-2; inhibition, % at 8 µM; SaOS-2 full-length luciferase counterscreen, luminescence; 6,200 tested, 77% active; shares compounds with Mdm2 MdmX PPI;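 active means mean inhibition at 8 µM reaching about 37%, which flags the compound as non-specific, limit read from the data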;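 further: p53-null SaOS-2 cells with luciferase driven by a doxycycline-inducible promoter; compound on cells about two nights before reading with doxycycline added after day one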
A number is an active result.

What do the screens show for `Cc1ccc(S(=O)(=O)NCc2cccnc2)cc1C(=O)NC1CCCCC1`?
Mdm2 MdmX PPI: inactive; Jurkat NFkB inh: inactive; aSyn 5UTR inh: inactive; 697 NFkB inh: inactive

Results for Cc1nn(CC(=O)NC2CCC(C)CC2)c(C)c1[N+](=O)[O-] (stereo not given) ?
Mdm2 MdmX PPI: inactive; Jurkat NFkB inh: inactive; Gli-Sufu antag: inactive; 697 NFkB inh: inactive

How did Cc1ccc2c(c1)CCCN2S(=O)(=O)c1cccc(C(=O)Nc2ccccc2C(=O)O)c1 do in these assays?
Mdm2 MdmX PPI: 54; Jurkat NFkB inh: inactive; KLF5 inhibitor: inactive; aSyn 5UTR inh: inactive; 697 NFkB inh: inactive; Mdm2-MdmX conf: 60; Full FLuc ctr: 58

How did COc1ccc(NC(=O)CN(C)C(=O)/C=C/c2ccc(OCc3ccccc3)cc2)cc1 do in these assays?
Mdm2 MdmX PPI: 52.2; Jurkat NFkB inh: inactive; KLF5 inhibitor: inactive; Gli-Sufu antag: inactive; aSyn 5UTR inh: inactive; 697 NFkB inh: inactive; Mdm2-MdmX conf: inactive

What do the screens show for `O=C(O)c1nn(CCOc2cccc(Cl)c2)c(=O)c2ccccc12`?
Mdm2 MdmX PPI: inactive; Jurkat NFkB inh: inactive; KLF5 inhibitor: inactive; Gli-Sufu antag: inactive; aSyn 5UTR inh: inactive; 697 NFkB inh: inactive

How did CCCCNc1c(-c2ccc(OC)c(SC3CCCCC3)c2)nc2ccc(C)cn12 do in these assays?
Mdm2 MdmX PPI: 98; Jurkat NFkB inh: inactive; Gli-Sufu antag: inactive; 697 NFkB inh: inactive; Mdm2-MdmX conf: 46; Full FLuc ctr: inactive

How did COc1ccc(-n2nc(C(=O)Nc3nc4ccc(OC)cc4s3)c3ccccc3c2=O)c(OC)c1 do in these assays?
Mdm2 MdmX PPI: 77; Jurkat NFkB inh: inactive; KLF5 inhibitor: inactive; aSyn 5UTR inh: inactive; 697 NFkB inh: inactive; Mdm2-MdmX conf: inactive

How did O=C(Oc1ccc(F)cc1C(=O)/C=C/c1cccs1)c1cccc([N+](=O)[O-])c1 do in these assays?
Mdm2 MdmX PPI: 55; Jurkat NFkB inh: inactive; KLF5 inhibitor: inactive; Gli-Sufu antag: inactive; aSyn 5UTR inh: inactive; 697 NFkB inh: inactive; Mdm2-MdmX conf: 42; Full FLuc ctr: 48

How did CN(CC(=O)Nc1ccc(Cl)c(C(F)(F)F)c1)C(=O)C1CC(=O)N(C2CCCC2)C1 (stereo not given) do in these assays?
Mdm2 MdmX PPI: inactive; Jurkat NFkB inh: inactive; Gli-Sufu antag: inactive; 697 NFkB inh: inactive

What do the screens show for `O=C(O)CCSCC(=O)Nc1c(C(=O)C2CC2)oc2ccccc12`?
Mdm2 MdmX PPI: inactive; Jurkat NFkB inh: inactive; KLF5 inhibitor: inactive; Gli-Sufu antag: inactive; aSyn 5UTR inh: inactive; 697 NFkB inh: inactive

Results for Cn1c2ccccc2c2ccc3c(c21)C(=O)C=CC3=O ?
Gli-Sufu antag: inactive

What do the screens show for `CN1CCc2c(sc(NC(=O)c3ccc(S(=O)(=O)N4CCc5ccccc54)cc3)c2C(N)=O)C1`?
Mdm2 MdmX PPI: 96; Jurkat NFkB inh: inactive; KLF5 inhibitor: inactive; aSyn 5UTR inh: inactive; 697 NFkB inh: inactive; Mdm2-MdmX conf: 83; Full FLuc ctr: inactive

How did COc1ccc(C(=O)NC(=S)NNC(=O)COc2ccccc2)cc1 do in these assays?
Mdm2 MdmX PPI: inactive; Jurkat NFkB inh: inactive; KLF5 inhibitor: inactive; Gli-Sufu antag: inactive; aSyn 5UTR inh: inactive; 697 NFkB inh: inactive

How did O=C(CSc1nc2nn(-c3ccccc3)c(=O)c-2c2n1CCCCC2)Nc1ccc(F)c(F)c1 do in these assays?
Mdm2 MdmX PPI: 55; Jurkat NFkB inh: inactive; Gli-Sufu antag: inactive; 697 NFkB inh: inactive; Mdm2-MdmX conf: inactive

What do the screens show for `O=C(Nc1cccnc1)c1cccc(S(=O)(=O)N2CCc3ccccc32)c1`?
Mdm2 MdmX PPI: inactive; Jurkat NFkB inh: inactive; KLF5 inhibitor: inactive; Gli-Sufu antag: inactive; aSyn 5UTR inh: inactive; 697 NFkB inh: inactive

Results for COc1ccc(-c2nc3c(c(=O)n(C)c(=O)n3C)n2CC2CC(c3ccccc3)=NO2)cc1OC (stereo not given) ?
Mdm2 MdmX PPI: 61.0; Jurkat NFkB inh: inactive; KLF5 inhibitor: inactive; Gli-Sufu antag: inactive; aSyn 5UTR inh: inactive; 697 NFkB inh: inactive; Mdm2-MdmX conf: 44.6; Full FLuc ctr: 89.2

What do the screens show for `CCC(C)Sc1ccc(-c2nc3ccc(C)cn3c2NCc2ccccc2)cc1OC` (stereo not given)?
Mdm2 MdmX PPI: 97; Jurkat NFkB inh: inactive; Gli-Sufu antag: inactive; aSyn 5UTR inh: inactive; 697 NFkB inh: inactive; Mdm2-MdmX conf: 57; Full FLuc ctr: 39

Results for CSc1cccc(NC(=S)N(CCCN2CCCC2)Cc2cccn2Cc2ccc(Cl)cc2)c1 ?
Mdm2 MdmX PPI: 72.9; Jurkat NFkB inh: inactive; KLF5 inhibitor: inactive; Gli-Sufu antag: inactive; aSyn 5UTR inh: inactive; 697 NFkB inh: inactive; Mdm2-MdmX conf: 43.8; Full FLuc ctr: 62.7

Results for CCCCN(C(=O)c1cc(Cl)nc2ccccc12)c1c(N)n(CCCC)c(=O)[nH]c1=O ?
Mdm2 MdmX PPI: inactive; Jurkat NFkB inh: inactive; Gli-Sufu antag: inactive; aSyn 5UTR inh: inactive; 697 NFkB inh: inactive

What do the screens show for `Cc1ccc(-c2ccc(/C=C(\C#N)C(=O)Nc3cc(C)nn3-c3ccccc3)o2)cc1`?
Mdm2 MdmX PPI: 54; Jurkat NFkB inh: inactive; KLF5 inhibitor: inactive; aSyn 5UTR inh: inactive; 697 NFkB inh: inactive; Mdm2-MdmX conf: inactive

How did CC(=O)C(Sc1ncnc2sc3c(c12)CCCC3)C(C)=O do in these assays?
Mdm2 MdmX PPI: inactive; Jurkat NFkB inh: inactive; KLF5 inhibitor: inactive; Gli-Sufu antag: inactive; aSyn 5UTR inh: inactive; 697 NFkB inh: inactive

Results for CCOC(=O)C1CCN(c2ncnc3c2cnn3C)CC1 ?
Mdm2 MdmX PPI: inactive; Jurkat NFkB inh: inactive; KLF5 inhibitor: inactive; Gli-Sufu antag: inactive; aSyn 5UTR inh: inactive; 697 NFkB inh: inactive

How did N/C(=N\OC(=O)c1cccc2ccccc12)c1cccnc1 do in these assays?
Mdm2 MdmX PPI: inactive; Jurkat NFkB inh: inactive; KLF5 inhibitor: inactive; Gli-Sufu antag: inactive; aSyn 5UTR inh: inactive; 697 NFkB inh: inactive
